Rows were chosen to be rich in hits. Some 7% of all compounds tested hit in one or more screens of this group.
AHR activator: AHR activators, primary screen, cell-based, luminescence, luciferase reporter, human | AHR-responsive luciferase reporter cells | Aryl hydrocarbon receptor (Homo sapiens), P35869 | 320,000 compounds, 2.5% hits | activation, % at 5 µM; in the data active = activation above about 47%;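 note: 0% = vehicle wells and 100% = reference agonist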
GRIN3A LBD mod: binders of NR3A ligand-binding domain, primary screen, biophysical, differential scanning fluorimetry, uHTS. 340,000 compounds, 2.5% hits. NR3A LBD differential scanning fluorimetry, Tm shift; 0% = protein alone, 100% = glycine-bound protein. AID 1259313, 2017. Tm shift relative to glycine control, % at 25 µM;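 active = melting temperature shift of at least 10% of the positive control shift, at one fixed dose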
KLK7 zymogen act: proKLK7 zymogen activators, primary screen, biochemical, fluorescence intensity; Kallikrein-7 (Homo sapiens), P49862; purified proKLK7, EDANS-DABCYL substrate fluorescence; 100% is mature enzyme control, 0% vehicle; activation, % at 7 µM; 370,000 compounds, 0.9% hits; AID 652039, 2013;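 active = activation above the mean of all tested compounds plus 3 SD, computed per campaign excluding outliers beyond control limits, cut at about 13% in these data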
ADAM10 inh: human ADAM10 inhibitors, primary screen, biochemical, QFRET, HTS; inhibition, % at 7 µM; recombinant ADAM10, EDANS/DABCYL FRET peptide cleavage, 3 h; AID 720582, 2013; 370,000 compounds, 0.62% hits;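 active = inhibition above a per-campaign cutoff equal to the mean of compounds falling between control-based bounds plus 3 SD, cut at about 20% in these data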;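 note: 0% = DMSO wells while the 100% control is not disclosed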
ADAM17 inh: ADAM17 inhibitors, primary screen, biochemical, QFRET. Disintegrin and metalloproteinase domain-containing protein 17 (Homo sapiens), P78536. recombinant ADAM17, EDANS/DABCYL FRET peptide cleavage. inhibition, % at 6.95 µM. 370,000 compounds, 0.83% hits;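 active = inhibition above the mean of compounds lying between control limits plus 3 SD, set per campaign, cut at about 8.5% in these data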;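 note: 0% = DMSO-only wells as the low control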
Target sequence (P78536 215-824 limits assumed): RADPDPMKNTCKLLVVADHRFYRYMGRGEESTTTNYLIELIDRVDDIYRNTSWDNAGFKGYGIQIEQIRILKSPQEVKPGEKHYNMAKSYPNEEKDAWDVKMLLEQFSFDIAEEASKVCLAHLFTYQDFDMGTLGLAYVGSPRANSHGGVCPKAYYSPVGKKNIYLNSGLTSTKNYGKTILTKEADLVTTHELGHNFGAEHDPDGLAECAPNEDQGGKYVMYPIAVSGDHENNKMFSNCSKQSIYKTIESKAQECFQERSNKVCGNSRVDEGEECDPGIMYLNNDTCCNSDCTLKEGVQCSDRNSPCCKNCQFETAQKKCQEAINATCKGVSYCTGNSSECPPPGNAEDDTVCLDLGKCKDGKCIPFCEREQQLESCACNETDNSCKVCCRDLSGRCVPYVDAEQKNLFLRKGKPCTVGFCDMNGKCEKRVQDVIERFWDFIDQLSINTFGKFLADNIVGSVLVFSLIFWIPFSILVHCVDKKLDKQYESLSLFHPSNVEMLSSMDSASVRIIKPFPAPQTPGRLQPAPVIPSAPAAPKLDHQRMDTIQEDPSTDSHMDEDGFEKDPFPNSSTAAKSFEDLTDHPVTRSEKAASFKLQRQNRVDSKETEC
rCAG RNA binder: binders of r(CAG) RNA repeats, primary screen, biochemical, fluorescence. r(CAG) RNA repeat, TO-PRO-1 dye displacement fluorescence. inhibition, % at 3 µM. 370,000 compounds, 1.3% hits;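 active = inhibition above the plate cutoff, the mean of all test compounds on that plate plus 3 SD, cut at about 35% in these data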;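 note: 0% = DMSO alone and 100% = 100 µM mitoxantrone as full dye displacement; higher means more dye released from RNA so lower well fluorescence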
* = called active by the depositor.

How did Cn1cc(/C=N/NC(=O)c2cc3cc(Br)ccc3o2)c2ccccc21 do in these assays?
AHR activator: 22; GRIN3A LBD mod: 22*; KLK7 zymogen act: 0; ADAM10 inh: -1; ADAM17 inh: -3; rCAG RNA binder: 8

How did O=C(Nc1ccc2ncccc2c1)c1ccccc1Br do in these assays?
AHR activator: -1; GRIN3A LBD mod: 18*

What do the screens show for `N#Cc1ccc(N=c2ssnc2Cl)cc1`?
AHR activator: 5; GRIN3A LBD mod: 23*; KLK7 zymogen act: 1; ADAM10 inh: -10; ADAM17 inh: -4; rCAG RNA binder: -1

Results for CCCCc1c(-c2ccccc2OC)ncn1Cc1ccc(C)cc1 ?
KLK7 zymogen act: 0; ADAM10 inh: -1; ADAM17 inh: -1; rCAG RNA binder: -2

What do the screens show for `CCC(C)N(C(=O)Cn1nc(Cc2ccncc2)c2ccccc2c1=O)C(C)CC` (configuration not stated)?
KLK7 zymogen act: 1; ADAM10 inh: -4; ADAM17 inh: -1; rCAG RNA binder: -1

Results for Cc1cc(C)n2nc(SC(C)C(=O)N3CC(C)OC(C)C3)nc2n1 (configuration not stated) ?
AHR activator: 0; GRIN3A LBD mod: 0; KLK7 zymogen act: 0; ADAM10 inh: -4; ADAM17 inh: 1; rCAG RNA binder: 1

What do the screens show for `Cc1ccccc1/C=N/N1CCN(c2ccccc2)CC1`?
AHR activator: 73*; GRIN3A LBD mod: 13*; KLK7 zymogen act: -1; ADAM10 inh: -5; ADAM17 inh: -3; rCAG RNA binder: -7

What do the screens show for `Cc1ccc(-c2ccc(/C=C3\SC(N4CCOCC4)=NC3=O)o2)cc1`?
AHR activator: 54*; GRIN3A LBD mod: 1; KLK7 zymogen act: -1; ADAM10 inh: -1; ADAM17 inh: -2; rCAG RNA binder: 12

Results for NS(=O)(=O)c1ccc(CCNC(=O)c2ccc(NC3=NC4CS(=O)(=O)CC4S3)cc2)cc1 (configuration not stated) ?
AHR activator: -1; GRIN3A LBD mod: 1

How did CCOc1ncccc1C(=O)Nc1ccc(F)c(Cl)c1 do in these assays?
AHR activator: 61*; GRIN3A LBD mod: 0; KLK7 zymogen act: 0; ADAM10 inh: 0; ADAM17 inh: -4; rCAG RNA binder: 3

How did CSc1ccccc1-n1nnnc1SCC(=O)Nc1ccccc1C do in these assays?
AHR activator: -2; GRIN3A LBD mod: 14*; KLK7 zymogen act: 0; ADAM10 inh: -9; ADAM17 inh: -4; rCAG RNA binder: 1

How did Cc1ccc(C2(C)NC(=O)N(CC(=O)Nc3ccc(-c4nc5ccc(C)cc5s4)cc3)C2=O)cc1 (configuration not stated) do in these assays?
AHR activator: 4; GRIN3A LBD mod: 2; KLK7 zymogen act: 0; ADAM10 inh: -98; ADAM17 inh: -34; rCAG RNA binder: 4

How did O=c1c(Cl)c(N/N=C/c2ccc(Br)cc2)cnn1-c1ccccc1 do in these assays?
AHR activator: 35; GRIN3A LBD mod: 13*; KLK7 zymogen act: -2; ADAM10 inh: -9; ADAM17 inh: -5; rCAG RNA binder: 6

Results for O=C(C1CCCN(S(=O)(=O)c2ccccc2[N+](=O)[O-])C1)N1CCN(Cc2ccccc2)CC1 (configuration not stated) ?
KLK7 zymogen act: 0; ADAM10 inh: 0; ADAM17 inh: 0; rCAG RNA binder: -1

How did CC(C)(C)c1cc(C(=S)N2CCN(CCO)CC2)cc(C(C)(C)C)c1O do in these assays?
AHR activator: 0; GRIN3A LBD mod: 11*; KLK7 zymogen act: 0; ADAM10 inh: -6; ADAM17 inh: -6; rCAG RNA binder: -3

Results for Cc1nccc2oc(=O)c(NC(=O)c3ccc(Cl)cc3)cc12 ?
AHR activator: -4; GRIN3A LBD mod: 2; KLK7 zymogen act: 0; ADAM10 inh: 4; ADAM17 inh: -4; rCAG RNA binder: 3

From PubChem
